According to PubChem BioAssay (NCATS):
Inconclusive results are not listed. A call without a number means that no potency is given here. The source made the active and inactive calls. The call rests on the fitted dose curve.

test: Cytotoxicity counterscreen for inhibitors of SARS-CoV-2 cell entry (AID 1645845); conditions: cell viability (SARS-CoV-2 entry assay cells); series mostly up to 57.1 µM; further: nearly all actives have a fitted effect of over 50% in size
How it was run: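 Expi293F/hACE2 cells seeded overnight; cpd pin-transferred in DMSO, 1 h preincubation, + media, 48 h 37 C 5% CO2; ATPLite 1step luminescence; normalized to cells and no cells.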
Potency means the concentration at half of the fitted maximal effect.

| Compound | Potency |
| --- | --- |
| O=S(=O)(Nc1ccc(-c2cccnc2)c2cccnc12)c1cccc(C(F)(F)F)c1 | 14.1 µM (active) |
| O=C(Nc1ccc(OC(F)(F)Cl)cc1)c1cnc(N2CC[C@@H](O)C2)c(-c2ccn[nH]2)c1 | inactive |
| C=CCN1C[C@H](C(=O)N(CCCN(C)C)C(=O)NCC)CC2c3cccc4[nH]cc(c34)C[C@H]21 (stereo not given in full) | inactive |
| COc1ncc(-c2ccc3c(Nc4cc(Oc5cc(F)cc(F)c5)cc(C(=O)O)c4)c(S(=O)(=O)NC4CC4)cnc3c2)c(OC)n1 | inactive |
| C=CC(=O)N1CCC[C@H](n2c(=O)n(-c3ccc(Oc4ccccc4)cc3)c3c(N)ncnc32)C1 | inactive |
| CC[C@H](NC(=O)[C@H](C)NC)C(=O)N1C[C@@H](O)C[C@H]1Cc1c(-c2[nH]c3cc(F)ccc3c2C[C@@H]2C[C@H](O)CN2C(=O)[C@H](CC)NC(=O)[C@H](C)NC)[nH]c2cc(F)ccc12 | inactive |
| CN1C(=O)N(c2cc(Cl)cc(Cl)c2)C(=O)[C@]12CN(Cc1cc(C(=O)O)cs1)C[C@H]2c1ccc(C#N)cc1 | inactive |
| COC(=O)N[C@@H](C)CNc1nccc(-c2cn(C(C)C)nc2-c2cc(Cl)cc(NS(C)(=O)=O)c2F)n1 | inactive |
| C=CC(=O)N1C[C@H](Nc2ncnc3[nH]ccc23)CC[C@@H]1C | inactive |
| Cc1cc(C)c2c(c1)[C@@H](N(Cc1cc(C(F)(F)F)cc(C(F)(F)F)c1)c1nnn(C)n1)CCCN2CC1CCC(C(=O)O)CC1 (stereo not given in full) | inactive |
| CC/C(=C(/c1ccc(/C=C/C(=O)O)cc1)c1ccc2[nH]ncc2c1)c1ccc(F)cc1Cl | inactive |
| Cc1ccc(NC(=O)Nc2nnc(Sc3ncnc4cc(OCCCN5CCOCC5)ccc34)s2)cc1 | inactive |
| C1=C/COCc2cc(ccc2OCCN2CCCC2)Nc2nccc(n2)-c2cccc(c2)COC/1 | 7.08 µM (active) |
| Cn1ncc(Cl)c1-c1cc(C(=O)N[C@H](CN)Cc2cccc(F)c2)sc1Cl | inactive |
| O=C(Nc1cccc(C(F)(F)F)c1)c1cccc2cc(Oc3cc(CO)ncn3)ccc12 | inactive |
| CN(C)N(C)C(=O)[C@@]1(Cc2ccccc2)CCCN(C(=O)[C@@H](Cc2c[nH]c3ccccc23)NC(=O)C(C)(C)N)C1 | inactive |
| CC(/C=C/C(=O)NO)=C\[C@@H](C)C(=O)c1ccc(N(C)C)cc1 | 7.94 µM (active) |
| Nc1nccc(-c2c(-c3ccc(F)cc3)ncn2C2CCN(Cc3ccon3)CC2)n1 | inactive |
| CCOC(=O)C1=CCCCC1S(=O)(=O)Nc1ccc(F)cc1Cl (stereo not given) | inactive |
| CNC(=O)Cn1cc(-c2ccc3c(c2)C(F)CC32NC(=O)N(CC(=O)N(Cc3ccc(F)cc3)[C@@H](C)C(F)(F)F)C2=O)cn1 (stereo not given in full) | inactive |

| Compound | Potency |
| --- | --- |
| NC[C@@](O)(c1ccc(Cl)cc1)c1ccc(-c2cn[nH]c2)cc1 | 28.2 µM (active) |
| COc1ccc(CNC(=O)c2cc(-c3cncc(Cl)c3)cnc2-c2ccccn2)nc1OC | inactive |
| Cc1ccc(Nc2ncc3c(n2)N(C)C(=O)N(c2cc(NC(=O)c4cccc(C(F)(F)F)c4)ccc2C)C3)cn1 | inactive |
| CC(C)NC(=O)N1CC[C@H](N=C2Nc3cc(F)ccc3N(CC(F)F)c3ccc(Cl)cc32)C1 | inactive |
| CO[C@H]1C[C@@H]2CC[C@@H](C)[C@@](O)(O2)C(=O)C(=O)N2CCCC[C@H]2C(=O)O[C@H]([C@H](C)C[C@@H]2CC[C@@H](OCCO)[C@H](OC)C2)CC(=O)[C@H](C)/C=C(/C)[C@@H](O)[C@@H](OC)C(=O)[C@H](C)C[C@H](C)/C=C\C=CC=C1C | inactive |
| Cc1cn(CCN2CCN(c3ccccc3-c3cc(C#N)cc(C(=O)NCCCN4CCCC4)c3)CC2)c2ccccc12 | 35.5 µM (active) |
| CCCc1cc(C)[nH]c(=O)c1CNC(=O)c1cc(-c2ccc(N3CCN(C(C)C)CC3)nc2)cc2c1cnn2C(C)C | inactive |
| Cc1noc2c1-c1ccccc1C(c1ccc(Cl)cc1)=N[C@H]2CC(N)=O | inactive |
| Cn1nccc1Nc1nccc(-c2cc3c(s2)C(C)(C)N(CCN2CCOCC2)C3=O)n1 | inactive |
| Cn1cc(/C=C/C(=O)c2cccc(F)c2)cc1/C=C/C(=O)NO | inactive |
| C[C@H](Nc1ncnc2nc[nH]c12)c1cc2cccc(Cl)c2c(=O)n1-c1ccccc1 | inactive |
| CS(=O)(=O)c1ccc([C@@H](CC2CCCC2)C(=O)Nc2nccs2)cc1 | inactive |
| Cc1nnn(C)c1-c1cnc2c3ccc(C(C)(C)O)cc3n([C@H](c3ccccc3)C3CCOCC3)c2c1 | inactive |
| Cn1cncc1C(N)(c1ccc(Cl)cc1)c1ccc2c(c1)c(-c1cccc(Cl)c1)cc(=O)n2C (stereo not given) | 8.91 µM (active) |
| CNS(=O)(=O)c1ccc2c(c1)/C(=C/c1[nH]c3c(c1CCCN1CCN(C)CC1)CCCC3)C(=O)N2 | inactive |
| C=C1C(=O)O[C@@H]2[C@H]3C(C)=CC[C@@]34O[C@@]4(C)CC[C@@H]12 | inactive |
| Nc1n[n+]([O-])c2ccccc2[n+]1[O-] | inactive |
| Cc1cc(F)c(C(=O)Nc2cccc(-c3nncn3C(C)C)n2)cc1-n1cnc(C2CC2)c1 | 31.6 µM (active) |
| COC(=O)N(CC(=O)O)Cc1cccc(OCc2nc(-c3ccc(Cl)cc3)oc2C)c1 | inactive |
| C[C@@H](Nc1ncnc2[nH]c(-c3ccc(O)cc3)cc12)c1ccccc1 | inactive |
